# Measurements published in PubChem BioAssay (EPA / NIEHS).
# Calls of active or inactive are those of the source. The calls were made as follows: active = hit-call score of the fitted dose curve at least 0.9, where 1 is the maximum; inactive = score below 0.9.
# How the values were obtained:
# [1] = ATG_GLI_CIS: Attagene CIS-FACTORIAL HepG2 Assay for human Zinc Finger Protein GLI1 (AID 2282945); details: HepG2, Attagene cis-factorial reporter mRNA, GLI element; actives raise or lower the signal
# In short: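 HepG2 cells transiently transfected with cis-promoter multiplexed reporter units report endogenous transcription factor activity. After 24 h chemical exposure, reporter mRNA was quantified by RT-PCR, 6-FAM labelling, HpaI digestion and capillary electrophoresis, with bidirectional fitting against DMSO.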
# [2] = ATG_GRE_CIS: Attagene CIS-FACTORIAL HepG2 Assay for human Glucocorticoid Response Elements (GRE) (AID 2282947); details: HepG2 GRE cis-reporter, Attagene multiplex mRNA; actives raise or lower the signal
# In short: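 HepG2, transient cis-reporter transfection, 24 h. Reporter mRNA: RT-PCR then CE, fluorescence. Fit both directions vs DMSO.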
# [3] = ATG_ISRE_CIS: Attagene CIS-FACTORIAL HepG2 Assay for human Interferon Regulatory Factor 1 (IRF1) binding to an Interferon-Stimulated Response Element (ISRE) (AID 2282948); details: HepG2 ISRE cis-reporter (Attagene), mRNA transcription readout; actives raise or lower the signal
# In short: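 Multiplexed mRNA reporter readout in human liver HepG2 cells: cis-element-driven reporters transfected, compound added for 24 h, transcripts amplified, fluorescently labelled and sized by capillary electrophoresis; curve fitting bidirectional against DMSO.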
# [4] = ATG_M_32_CIS: Attagene CIS-FACTORIAL HepG2 Assay for M32 Transcription Factor (Internal Marker) (AID 2282949); details: HepG2 Attagene cis-factorial M32 reporter, mRNA; actives raise or lower the signal;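 also: background control marker of the multiplexed CIS panel rather than a real target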
# In short: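 Transient MRTU transfection of HepG2; 24 h compound treatment; TriZol RNA, oligo(dT) RT, reporter PCR, 6-FAM primer extension, HpaI cut, CE. Gain/loss of signal vs DMSO.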
# [5] = ATG_M_06_CIS: Attagene CIS-FACTORIAL HepG2 Assay for M06 Transcription Factor (Internal Marker) (AID 2282950); details: HepG2 Attagene CIS-FACTORIAL M06 internal marker reporter; actives raise or lower the signal
# In short: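 HepG2 cells transiently transfected with cis-regulated multiple reporter transcription units were exposed to chemical for 24 h; reporter mRNA was quantified by RT-PCR, 6-FAM primer labelling, HpaI digestion and capillary electrophoresis, fitted bidirectionally against DMSO.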
# [6] = target: Hepatocyte nuclear factor 6 (Homo sapiens) (UniProt Q9UBC0); assay: ATG_HNF6_CIS: Attagene CIS-FACTORIAL HepG2 Assay for human Hepatocyte Nuclear Factor 6 (HNF6) (AID 2282952); details: HepG2 Attagene cis-factorial HNF6 reporter transcription; actives raise or lower the signal
# Hepatocyte nuclear factor 6 (Homo sapiens), sequence (Q9UBC0 whole entry, looked up, the tested form may be a part): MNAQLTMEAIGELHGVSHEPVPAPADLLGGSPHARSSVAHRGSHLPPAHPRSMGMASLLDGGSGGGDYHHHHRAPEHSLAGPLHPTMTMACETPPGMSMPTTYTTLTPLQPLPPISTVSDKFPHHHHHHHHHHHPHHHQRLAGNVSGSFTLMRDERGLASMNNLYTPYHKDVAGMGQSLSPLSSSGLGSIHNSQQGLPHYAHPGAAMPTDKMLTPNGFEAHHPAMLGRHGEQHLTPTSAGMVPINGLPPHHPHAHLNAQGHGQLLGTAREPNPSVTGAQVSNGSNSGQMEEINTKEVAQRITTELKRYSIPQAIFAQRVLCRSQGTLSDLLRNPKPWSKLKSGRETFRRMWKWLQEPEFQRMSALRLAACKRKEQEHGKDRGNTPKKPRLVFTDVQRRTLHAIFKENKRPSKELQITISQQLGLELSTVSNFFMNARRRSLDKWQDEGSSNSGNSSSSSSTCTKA
# In short: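 Twenty-four-hour chemical treatment of reporter-transfected HepG2 cells precedes RNA isolation, DNase-treated reverse transcription and PCR of reporter sequences. Labelled fragments are sized by capillary electrophoresis and fitted bidirectionally versus DMSO.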
# [7] = target: Heat shock factor protein 1 (Homo sapiens) (UniProt Q00613); assay: ATG_HSE_CIS: Attagene CIS-FACTORIAL HepG2 Assay for human Heat Shock Transcription Factor 1 (HSE) (AID 2282953); details: HepG2 HSE cis-reporter, Attagene RNA transcription; actives raise or lower the signal
# Heat shock factor protein 1 (Homo sapiens), sequence (Q00613 whole entry, looked up): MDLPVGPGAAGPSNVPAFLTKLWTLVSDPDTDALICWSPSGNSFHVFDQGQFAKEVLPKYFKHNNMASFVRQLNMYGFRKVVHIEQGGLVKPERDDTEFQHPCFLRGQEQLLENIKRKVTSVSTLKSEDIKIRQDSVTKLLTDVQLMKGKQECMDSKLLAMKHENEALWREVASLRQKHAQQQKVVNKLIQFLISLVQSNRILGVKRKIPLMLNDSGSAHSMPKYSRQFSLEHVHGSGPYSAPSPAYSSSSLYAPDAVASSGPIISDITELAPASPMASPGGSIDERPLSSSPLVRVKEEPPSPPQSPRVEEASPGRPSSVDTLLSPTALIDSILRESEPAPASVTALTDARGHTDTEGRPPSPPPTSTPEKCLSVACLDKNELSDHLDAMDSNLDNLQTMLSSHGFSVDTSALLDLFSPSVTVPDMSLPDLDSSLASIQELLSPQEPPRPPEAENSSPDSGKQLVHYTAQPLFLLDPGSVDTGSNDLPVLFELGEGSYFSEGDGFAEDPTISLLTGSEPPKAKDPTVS
# In short: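 HepG2 cells transiently transfected with multiple reporter transcription units under cis-regulatory promoter control, measuring endogenous transcription factor activity. After 24 h chemical exposure, reporter mRNA quantified by RT-PCR, fluorescent labelling, HpaI digestion and capillary electrophoresis; bidirectional fit versus DMSO.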
# [8] = ATG_MRE_CIS: Attagene CIS-FACTORIAL HepG2 Assay for human Metal Responsive Element (MRE) (AID 2282954); details: HepG2 MRE cis-reporter transcription, Attagene multiplex; actives raise or lower the signal
# In short: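 Readout: capillary electrophoresis of 6-FAM-labelled, HpaI-digested RT-PCR reporter products. System: HepG2 cells carrying transient multiplexed cis reporters, dosed 24 h. Analysis: bidirectional fit, DMSO baseline.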
# [9] = ATG_PBREM_CIS: Attagene CIS-FACTORIAL HepG2 Assay for human Phenobarbital-responsive Enhancer Module (PBREM) (AID 2282955); details: HepG2 PBREM cis-reporter, Attagene multiplexed transcription; actives raise or lower the signal
# In short: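 Multiplexed cis-reporter readout in human hepatoma HepG2 cells; PBREM-regulated transcript quantified after 24 h exposure by fluorescent RT-PCR fragment analysis. Signal changes up or down fitted relative to DMSO.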
# [10] = ATG_PXRE_CIS: Attagene CIS-FACTORIAL HepG2 Assay for human Pregnane X Receptor Element (PXRE) (AID 2282957); details: HepG2 Attagene CIS-FACTORIAL PXRE reporter, mRNA; actives raise or lower the signal
# In short: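 Bidirectional activity, baselined to DMSO, derived from reporter mRNA fluorescence (RT-PCR plus capillary electrophoresis) in HepG2 cells bearing cis-promoter reporter units, 24 h exposure.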
# [11] = ATG_PPRE_CIS: Attagene CIS-FACTORIAL HepG2 Assay for human Peroxisome Proliferator-activated Response Element (PPRE) (AID 2282958); details: HepG2 PPRE cis-element reporter, Attagene transcription factor profiling; actives raise or lower the signal
# In short: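 DMSO served as negative control and baseline for bidirectional curve fitting. Signal came from PPRE-regulated reporter mRNA in HepG2 cells, measured 24 h post-dosing by RT-PCR, 6-FAM primer extension and capillary electrophoresis.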
# [12] = ATG_RORE_CIS: Attagene CIS-FACTORIAL HepG2 Assay for human RAR-related Orphan Receptor Element (RORE) (AID 2282959); details: HepG2 Attagene cis-factorial RORE reporter, mRNA; actives raise or lower the signal
# In short: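 Transfect HepG2 with MRTUs; treat 24 h; extract RNA; RT with oligo(dT); PCR with reporter-specific primers; 6-FAM primer extension; HpaI digest 2 h at 37 C; capillary electrophoresis. Fit vs DMSO, bidirectional.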
# [13] = ATG_Sox_CIS: Attagene CIS-FACTORIAL HepG2 Assay for human SRY-box transcription factor (SOX) (AID 2282960); details: HepG2 Attagene cis-factorial SOX reporter, mRNA; actives raise or lower the signal
# In short: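 Fluorescence-labelled cDNA fragments from reporter transcripts, sized by CE, give the signal. Cells: HepG2, transiently transfected with cis-regulated reporter units. Exposure 24 h; DMSO negative control; bidirectional curve fitting.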
# [14] = target: Transcription factor Sp1 (Homo sapiens) (UniProt P08047); assay: ATG_Sp1_CIS: Attagene CIS-FACTORIAL HepG2 Assay for human Specificity Protein 1 (Sp1) (AID 2282961); details: HepG2 Sp1 cis-reporter transcription, actives raise or lower the signal
# Transcription factor Sp1 (Homo sapiens), sequence (P08047 whole entry, looked up): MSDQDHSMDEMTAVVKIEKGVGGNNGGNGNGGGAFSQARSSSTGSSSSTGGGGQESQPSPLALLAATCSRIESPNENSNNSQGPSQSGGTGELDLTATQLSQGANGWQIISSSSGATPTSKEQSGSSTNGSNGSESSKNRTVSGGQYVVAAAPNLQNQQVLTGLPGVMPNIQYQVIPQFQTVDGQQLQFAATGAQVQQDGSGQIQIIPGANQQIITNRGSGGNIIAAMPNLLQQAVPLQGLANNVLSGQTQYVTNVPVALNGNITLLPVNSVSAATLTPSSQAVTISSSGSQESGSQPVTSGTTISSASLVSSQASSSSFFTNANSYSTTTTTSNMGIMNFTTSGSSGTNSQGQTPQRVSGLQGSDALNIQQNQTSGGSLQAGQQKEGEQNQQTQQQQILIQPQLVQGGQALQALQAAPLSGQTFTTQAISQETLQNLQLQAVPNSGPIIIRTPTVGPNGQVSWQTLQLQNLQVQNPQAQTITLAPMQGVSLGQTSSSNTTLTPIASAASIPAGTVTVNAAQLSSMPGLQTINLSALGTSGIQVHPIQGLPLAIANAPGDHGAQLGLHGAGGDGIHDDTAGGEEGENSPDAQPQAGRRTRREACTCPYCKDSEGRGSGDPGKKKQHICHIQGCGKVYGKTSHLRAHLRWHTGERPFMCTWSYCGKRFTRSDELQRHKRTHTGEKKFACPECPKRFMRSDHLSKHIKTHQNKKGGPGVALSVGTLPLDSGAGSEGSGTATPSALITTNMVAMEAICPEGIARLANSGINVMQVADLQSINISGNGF
# In short: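 Chemicals are dosed onto HepG2 cells transfected with multiple cis-promoter reporter constructs, and after 24 h reporter RNA is reverse-transcribed, PCR-amplified and resolved by capillary electrophoresis for fluorescence quantitation; activity is scored up or down against DMSO.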
# [15] = ATG_SREBP_CIS: Attagene CIS-FACTORIAL HepG2 Assay for human Sterol Regulatory Element Binding (SREBP) (AID 2282962); details: HepG2 Attagene cis-factorial SREBP reporter, mRNA; actives raise or lower the signal
# In short: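 Endogenous factor activity is measured in HepG2 through multiplexed reporter units under cis-element control. Following a 24 h incubation, reporter transcripts are reverse-transcribed, PCR-amplified and sized by capillary electrophoresis; activity is fitted in both directions relative to DMSO.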
# [16] = target: Signal transducer and activator of transcription 3 (Homo sapiens) (UniProt P40763); assay: ATG_STAT3_CIS: Attagene CIS-FACTORIAL HepG2 Assay for human Signal Transducer and Activator of Transcription 3 (STAT3) (AID 2282963); details: HepG2, Attagene cis-factorial STAT3 reporter transcription; actives raise or lower the signal
# Signal transducer and activator of transcription 3 (Homo sapiens), sequence (P40763 whole entry, looked up): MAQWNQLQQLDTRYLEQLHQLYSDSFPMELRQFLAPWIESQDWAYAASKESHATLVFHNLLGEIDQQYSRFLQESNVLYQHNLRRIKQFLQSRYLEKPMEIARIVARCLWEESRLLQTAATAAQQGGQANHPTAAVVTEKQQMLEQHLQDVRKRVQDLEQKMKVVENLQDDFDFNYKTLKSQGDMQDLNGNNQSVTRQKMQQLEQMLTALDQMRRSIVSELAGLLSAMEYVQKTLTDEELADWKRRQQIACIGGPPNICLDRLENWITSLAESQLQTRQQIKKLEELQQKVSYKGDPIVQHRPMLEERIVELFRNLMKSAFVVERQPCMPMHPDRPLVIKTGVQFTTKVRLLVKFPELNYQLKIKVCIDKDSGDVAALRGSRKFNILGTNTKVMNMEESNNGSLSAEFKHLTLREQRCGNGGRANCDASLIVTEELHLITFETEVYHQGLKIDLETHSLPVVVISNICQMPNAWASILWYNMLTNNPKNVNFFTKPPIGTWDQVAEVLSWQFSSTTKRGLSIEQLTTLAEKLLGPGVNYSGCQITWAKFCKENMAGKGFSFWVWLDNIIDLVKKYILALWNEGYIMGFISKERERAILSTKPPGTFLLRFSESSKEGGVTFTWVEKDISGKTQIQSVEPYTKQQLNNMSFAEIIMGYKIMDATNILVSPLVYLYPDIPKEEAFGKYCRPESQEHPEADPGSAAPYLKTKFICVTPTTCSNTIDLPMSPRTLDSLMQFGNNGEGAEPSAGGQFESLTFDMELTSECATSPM
# In short: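 Uses human liver HepG2 transiently carrying cis-regulated reporter transcription units. Following 24 h dosing, reporter mRNA induction was detected by RT-PCR and capillary electrophoresis, analysed bidirectionally versus DMSO.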
# [17] = target: Hypoxia-inducible factor 1-alpha (Homo sapiens) (UniProt Q16665); assay: ATG_HIF1a_CIS: Attagene CIS-FACTORIAL HepG2 Assay for human Hypoxia Inducible Factor 1 (HIF1A) (AID 2282951); details: HepG2 Attagene cis-factorial HIF1a reporter transcription; actives raise or lower the signal
# Hypoxia-inducible factor 1-alpha (Homo sapiens), sequence (Q16665 whole entry, looked up): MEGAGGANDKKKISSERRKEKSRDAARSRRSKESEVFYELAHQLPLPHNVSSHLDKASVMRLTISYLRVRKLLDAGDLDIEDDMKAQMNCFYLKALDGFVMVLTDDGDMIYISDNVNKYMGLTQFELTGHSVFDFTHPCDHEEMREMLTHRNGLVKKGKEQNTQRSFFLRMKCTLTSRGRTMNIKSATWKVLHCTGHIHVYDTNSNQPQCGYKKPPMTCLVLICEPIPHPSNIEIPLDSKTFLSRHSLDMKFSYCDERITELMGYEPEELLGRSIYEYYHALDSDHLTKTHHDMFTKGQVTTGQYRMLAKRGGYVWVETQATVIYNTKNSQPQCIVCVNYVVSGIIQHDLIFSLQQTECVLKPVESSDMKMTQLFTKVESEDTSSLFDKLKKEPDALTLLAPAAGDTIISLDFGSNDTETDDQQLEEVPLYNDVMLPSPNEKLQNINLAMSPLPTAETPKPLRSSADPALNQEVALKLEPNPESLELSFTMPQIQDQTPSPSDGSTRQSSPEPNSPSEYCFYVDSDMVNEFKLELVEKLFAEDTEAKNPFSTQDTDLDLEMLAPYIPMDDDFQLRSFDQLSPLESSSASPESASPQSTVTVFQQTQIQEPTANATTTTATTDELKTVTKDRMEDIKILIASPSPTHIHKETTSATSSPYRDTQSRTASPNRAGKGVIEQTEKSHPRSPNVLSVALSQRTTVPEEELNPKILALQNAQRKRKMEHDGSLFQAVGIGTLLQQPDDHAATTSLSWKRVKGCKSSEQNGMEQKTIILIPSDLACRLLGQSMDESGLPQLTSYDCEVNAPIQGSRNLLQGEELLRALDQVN
# In short: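 Cis-element reporter constructs were transiently transfected into HepG2 cells, which were treated for 24 h; reporter RNA was reverse-transcribed, amplified, labelled and resolved by capillary electrophoresis.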
# [18] = target: Paired box protein Pax-6 (Homo sapiens) (UniProt P26367); assay: ATG_Pax6_CIS: Attagene CIS-FACTORIAL HepG2 Assay for human Paired Box 6 (PAX6) (AID 2282956); details: HepG2 CIS-FACTORIAL PAX6 reporter transcription, RNA readout; actives raise or lower the signal
# Paired box protein Pax-6 (Homo sapiens), sequence (P26367 whole entry, looked up): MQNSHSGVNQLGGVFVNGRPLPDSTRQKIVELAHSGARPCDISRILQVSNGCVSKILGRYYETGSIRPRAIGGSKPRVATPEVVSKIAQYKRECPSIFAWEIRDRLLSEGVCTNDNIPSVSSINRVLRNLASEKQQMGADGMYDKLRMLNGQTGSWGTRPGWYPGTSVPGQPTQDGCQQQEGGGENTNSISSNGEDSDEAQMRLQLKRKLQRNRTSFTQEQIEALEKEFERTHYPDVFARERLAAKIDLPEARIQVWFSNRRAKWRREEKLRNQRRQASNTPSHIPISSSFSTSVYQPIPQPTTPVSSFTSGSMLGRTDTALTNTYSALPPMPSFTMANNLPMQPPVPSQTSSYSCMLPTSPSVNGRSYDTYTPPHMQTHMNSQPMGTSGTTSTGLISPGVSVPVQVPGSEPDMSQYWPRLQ
# In short: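 Fluorescent RT-PCR products separated by capillary electrophoresis report PAX6-linked promoter mRNA in HepG2 cells 24 h post-dose. Curves fitted bidirectionally, DMSO as negative control.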
# [19] = ATG_TA_CIS: Attagene CIS-FACTORIAL HepG2 Assay for human TA Basal Promoter (AID 2282964); details: HepG2 Attagene CIS-factorial TA basal promoter reporter; actives raise or lower the signal
# In short: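 HepG2 cells transiently transfected with multiplexed cis-promoter reporter units, dosed 24 h. Reporter mRNA measured by RT-PCR, 6-FAM labelling, HpaI digestion and capillary electrophoresis; bidirectional fit versus DMSO baseline, serving as background control.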
structure (smiles),measurement,setting,value
C[C@H](CCC(=O)O)[C@H]1CC[C@H]2[C@@H]3CC[C@@H]4C[C@H](O)CC[C@]4(C)[C@H]3CC[C@]12C,outcome,[1],inactive
same,outcome,[2],inactive
same,AC50,[3],27.4 µM (active)
same,outcome,[4],inactive
same,outcome,[5],inactive
same,AC50,[6],146 µM (active)
same,AC50,[7],25.6 µM (active)
same,AC50,[8],26.4 µM (active)
same,outcome,[9],inactive
same,AC50,[10],3.75 µM (active)
same,outcome,[11],inactive
same,outcome,[12],inactive
same,outcome,[13],inactive
same,AC50,[14],168 µM (active)
same,outcome,[15],inactive
same,outcome,[16],inactive
CCCCN(CCO)CCO,outcome,[1],inactive
same,outcome,[2],inactive
same,outcome,[3],inactive
same,outcome,[4],inactive
same,outcome,[17],inactive
same,outcome,[6],inactive
same,outcome,[7],inactive
same,outcome,[8],inactive
same,outcome,[9],inactive
same,outcome,[18],inactive
same,outcome,[10],inactive
same,outcome,[12],inactive
same,outcome,[14],inactive
same,outcome,[15],inactive
same,outcome,[16],inactive
same,outcome,[19],inactive
CC(=O)C1C(=O)C=C(C)OC1=O (configuration not stated),outcome,[1],inactive
same,outcome,[2],inactive
same,outcome,[3],inactive
same,outcome,[4],inactive
same,outcome,[17],inactive
same,outcome,[6],inactive
same,outcome,[7],inactive
same,outcome,[8],inactive
same,outcome,[9],inactive
same,outcome,[18],inactive
same,outcome,[10],inactive
same,outcome,[11],inactive
same,outcome,[12],inactive
same,outcome,[13],inactive
same,outcome,[14],inactive
same,outcome,[15],inactive
same,outcome,[16],inactive
same,outcome,[19],inactive
C=CC(=O)OCC(CO)(COC(=O)C=C)COC(=O)C=C,outcome,[1],inactive
same,outcome,[2],inactive
same,AC50,[3],7.12 µM (active)
same,outcome,[5],inactive
same,outcome,[17],inactive
same,outcome,[6],inactive
same,AC50,[7],161 µM (active)
same,AC50,[8],5.67 µM (active)
same,AC50,[18],11.9 µM (active)
same,outcome,[10],inactive
same,AC50,[11],117 µM (active)
same,outcome,[12],inactive
same,outcome,[13],inactive
same,outcome,[14],inactive
same,outcome,[15],inactive
same,outcome,[16],inactive
same,AC50,[19],100 µM (active)
O=c1cc(-c2ccc(O)cc2)oc2cc(O)cc(O)c12,outcome,[1],inactive
same,outcome,[2],inactive
same,AC50,[3],31 µM (active)
same,outcome,[4],inactive
same,outcome,[5],inactive
same,outcome,[6],inactive
same,AC50,[7],24.9 µM (active)
same,AC50,[8],41.1 µM (active)
same,outcome,[9],inactive
same,AC50,[18],21.7 µM (active)
same,AC50,[10],14 µM (active)
same,AC50,[11],26.7 µM (active)
same,outcome,[14],inactive
same,outcome,[15],inactive
same,outcome,[16],inactive
CCCC[N+](C)(CCCC)CCCC,outcome,[1],inactive
same,outcome,[2],inactive
same,outcome,[3],inactive
same,outcome,[4],inactive
same,outcome,[5],inactive
same,outcome,[6],inactive
same,outcome,[8],inactive
same,outcome,[9],inactive
same,outcome,[18],inactive
same,outcome,[10],inactive
same,outcome,[11],inactive
same,outcome,[12],inactive
same,outcome,[13],inactive
same,outcome,[14],inactive
same,outcome,[15],inactive
same,outcome,[16],inactive
same,outcome,[19],inactive
O=C1CCCCCCCCCCCC(=O)OCCO1,outcome,[1],inactive
same,outcome,[2],inactive
same,outcome,[3],inactive
same,outcome,[4],inactive
same,outcome,[17],inactive
same,outcome,[6],inactive
same,outcome,[7],inactive
same,outcome,[8],inactive
same,outcome,[9],inactive
same,outcome,[18],inactive
same,outcome,[10],inactive
same,outcome,[11],inactive
same,outcome,[12],inactive
same,outcome,[13],inactive
same,outcome,[14],inactive
same,outcome,[15],inactive
same,outcome,[16],inactive
same,outcome,[19],inactive
CCCCOC(=O)C(C)OC(=O)CCC (configuration not stated),outcome,[1],inactive
same,outcome,[2],inactive
same,outcome,[3],inactive
same,outcome,[4],inactive
same,outcome,[17],inactive
same,outcome,[6],inactive
same,outcome,[7],inactive
same,outcome,[8],inactive
same,outcome,[10],inactive
same,outcome,[11],inactive
same,outcome,[12],inactive
same,outcome,[13],inactive
same,outcome,[14],inactive
same,outcome,[15],inactive
same,outcome,[16],inactive
